Source: PubChem BioAssay (NCI)
Compounds without any hit were thinned out: in the full panel of roughly 83,000, 20% have a hit.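 Single-dose data. Exposure time 48 hours. Values below 10 considered active.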 Calls of active or inactive are those of the source.

How the values were obtained:
Assay in all cases: NCI-60 one-dose screen, 48 h (100 = growth as untreated, 0 = no growth, -100 = all killed)
RPMI-8226 leukemia = details: 10 µM unless noted
OVCAR-8 ovarian = details: 10 µM unless noted
OVCAR-5 ovarian = details: 10 µM unless noted
OVCAR-4 ovarian = details: 10 µM unless noted
SK-OV-3 ovarian = details: 10 µM unless noted
IGROV1 ovarian = details: 10 µM unless noted
OVCAR-3 ovarian = details: 10 µM unless noted
HS 578T breast = details: 10 µM unless noted
NCI/ADR-RES ovarian = details: 10 µM unless noted
T-47D breast = details: 10 µM unless noted
BT-549 breast = details: 10 µM unless noted
MDA-MB-435 melanoma = details: 10 µM unless noted
SW-620 colon = details: 10 µM unless noted
MCF7 breast = details: 10 µM
HCT-116 colon = details: 10 µM unless noted
KM12 colon = details: 10 µM unless noted
HCC-2998 colon = details: 10 µM unless noted

Measured: growth

CSc1nc2c(c(=O)n1C)N=C1c3ccccc3C(=O)C1C(c1ccccc1)N2 (centres undefined)
inactive: RPMI-8226 leukemia 94.9% | OVCAR-8 ovarian 77.7% | OVCAR-5 ovarian 87.9% | OVCAR-4 ovarian 72.6% | SK-OV-3 ovarian 72.4% | IGROV1 ovarian 30.4% | OVCAR-3 ovarian 39.4% | HS 578T breast 71.8% | NCI/ADR-RES ovarian 55.8% | T-47D breast 61.9% | BT-549 breast 82.3% | SW-620 colon 70.7% | MCF7 breast 58.7% | HCT-116 colon 71.3% | KM12 colon 63.5%
active: MDA-MB-435 melanoma 7.03%

O=C1C(=O)c2c(ccc3ccccc23)-c2ccccc21
active: RPMI-8226 leukemia 4.32% | OVCAR-8 ovarian 2.95% | OVCAR-5 ovarian -22.4% | OVCAR-4 ovarian -95.3% | IGROV1 ovarian -21.4% | OVCAR-3 ovarian -25.5% | HS 578T breast -8.76% | NCI/ADR-RES ovarian -1.89% | T-47D breast -48.6% | BT-549 breast -72.6% | MDA-MB-435 melanoma -58.6% | SW-620 colon -73% | MCF7 breast -47.6% | HCT-116 colon -53.8%
inactive: SK-OV-3 ovarian 91.5% | KM12 colon 18.4%

O=C(Nc1ccc(Cl)cc1F)c1cc(Br)ccc1O
inactive: OVCAR-5 ovarian 22% | OVCAR-4 ovarian 14.4% | IGROV1 ovarian 19.5% | SW-620 colon 11.4%
active: RPMI-8226 leukemia -13.5% | OVCAR-8 ovarian 9.53% | SK-OV-3 ovarian -0.537% | OVCAR-3 ovarian 9.61% | HS 578T breast 1.54% | NCI/ADR-RES ovarian 7.03% | T-47D breast -14% | MDA-MB-435 melanoma 0.322% | MCF7 breast 4% | HCT-116 colon 5.79% | KM12 colon 0.131%

CC1(C)CC2(C)OC2C2(C1)N=NC(=Nc1ccccc1)O2 (centres undefined)
active: RPMI-8226 leukemia 4.43%
inactive: OVCAR-8 ovarian 77.8% | OVCAR-5 ovarian 94.3% | OVCAR-4 ovarian 60.9% | SK-OV-3 ovarian 117% | IGROV1 ovarian 89.6% | OVCAR-3 ovarian 10.3% | HS 578T breast 103% | NCI/ADR-RES ovarian 92.7% | T-47D breast 63.9% | MDA-MB-435 melanoma 59.5% | SW-620 colon 23% | MCF7 breast 23.9% | HCT-116 colon 20% | HCC-2998 colon 102% | KM12 colon 87.7%

O=C(Nc1ccc(F)cc1F)c1cc(Cl)ccc1O
inactive: OVCAR-8 ovarian 10.6% | OVCAR-5 ovarian 15.3% | OVCAR-4 ovarian 16.6% | IGROV1 ovarian 19.3% | SW-620 colon 14.5% | HCC-2998 colon 23.1%
active: RPMI-8226 leukemia 1.46% | SK-OV-3 ovarian -11.2% | OVCAR-3 ovarian 7.98% | HS 578T breast 9.26% | NCI/ADR-RES ovarian 7.62% | T-47D breast -12.4% | MDA-MB-435 melanoma 4.56% | MCF7 breast 3.22% | HCT-116 colon 8.39% | KM12 colon 5.33%

O=c1oc2ccc(I)cc2c(=O)n1-c1ccc(Br)cc1F
inactive: OVCAR-5 ovarian 20.7% | OVCAR-4 ovarian 17.1% | IGROV1 ovarian 16.3% | HCC-2998 colon 16.2%
active: RPMI-8226 leukemia -26.2% | OVCAR-8 ovarian 8.2% | SK-OV-3 ovarian -9.81% | OVCAR-3 ovarian 5.84% | HS 578T breast -4.87% | NCI/ADR-RES ovarian 7.59% | T-47D breast -7.37% | MDA-MB-435 melanoma -3.14% | SW-620 colon 8.98% | MCF7 breast 1.77% | HCT-116 colon 0.474% | KM12 colon -4.63%

COc1ccc(/C=C/C(=O)c2c(C)nc3ccccc3c2/C=C/c2ccccc2)cc1O
active: MDA-MB-435 melanoma 1.85%
inactive: RPMI-8226 leukemia 25.6% | OVCAR-8 ovarian 30.9% | OVCAR-5 ovarian 17.2% | OVCAR-4 ovarian 61.9% | SK-OV-3 ovarian 71.7% | IGROV1 ovarian 34.7% | OVCAR-3 ovarian 13.6% | HS 578T breast 37.5% | NCI/ADR-RES ovarian 17.7% | T-47D breast 39.6% | SW-620 colon 19.4% | MCF7 breast 18.2% | HCT-116 colon 12% | HCC-2998 colon 82.4% | KM12 colon 35.6%

O=c1oc2ccc(I)cc2c(=O)n1-c1ccc(Cl)cc1F
active: RPMI-8226 leukemia -24.8% | OVCAR-8 ovarian 8.33% | SK-OV-3 ovarian -1.52% | OVCAR-3 ovarian 8.51% | HS 578T breast 5.48% | NCI/ADR-RES ovarian 8.36% | T-47D breast -12% | MDA-MB-435 melanoma 1.42% | MCF7 breast 2.84% | HCT-116 colon 7.44% | KM12 colon 1.77%
inactive: OVCAR-5 ovarian 21.5% | OVCAR-4 ovarian 15.8% | IGROV1 ovarian 18.7% | SW-620 colon 11.7% | HCC-2998 colon 16.9%

CCn1c(Cc2ccccc2Nc2c(Cl)cccc2Cl)nnc1SCC(=O)NN1C(=O)/C(=C/c2cccc(OC)c2OC)SC1=S
inactive: RPMI-8226 leukemia 94.3% | OVCAR-8 ovarian 99% | OVCAR-5 ovarian 99.2% | OVCAR-4 ovarian 94.2% | SK-OV-3 ovarian 107% | IGROV1 ovarian 99% | OVCAR-3 ovarian 108% | HS 578T breast 94.7% | NCI/ADR-RES ovarian 104% | T-47D breast 86% | MDA-MB-435 melanoma 103% | SW-620 colon 106% | MCF7 breast 99.1% | HCT-116 colon 109% | HCC-2998 colon 115% | KM12 colon 102%

O=C(Nc1ccc(Br)cc1F)c1cc(Cl)ccc1O
inactive: OVCAR-4 ovarian 10.2% | IGROV1 ovarian 14.1% | SW-620 colon 11.7%
active: RPMI-8226 leukemia -24.5% | OVCAR-8 ovarian 9.87% | OVCAR-5 ovarian -9.6% | SK-OV-3 ovarian -7.14% | OVCAR-3 ovarian 2.24% | HS 578T breast 7.7% | NCI/ADR-RES ovarian 5.2% | T-47D breast -12.9% | MDA-MB-435 melanoma -13.9% | MCF7 breast 0.423% | HCT-116 colon -30.5% | HCC-2998 colon 9.31% | KM12 colon -30.9%
